# According to PubChem BioAssay (NCATS):
# Results filed as inconclusive are left out. Where a call stands in place of a potency, no number is given. Activity calls are given as the source filed them. Calls follow the shape of the dose curve; as a rule, active = well fitted inhibition curve with a large enough effect; inconclusive = small, poorly fitted or top-dose-only effect; inactive = no such curve, though single readings can be large or run the other way.
# Assay: NS1 protein of Zika virus - qHTS assay to identify small molecule inhibitors in human HEK 293 cells (AID 1347053); also: nearly all actives have a fitted effect of over 55% in size
# Details: HEK293 ZIKV MR766 infection, NS1 TR-FRET, 24 h; series mostly up to 46.1 µM
# Source text: National Center for Advancing Translational Sciences [NCATS]
# Johns Hopkins University School of Medicine
# The non-structural 1 (NS1) protein of zika virus is known to associate with the viral replication complex. This cell-based TR-FRET ZIKV NS-1 assay measures the increased NS-1 protein in human HEK 293 cells after a 24-hour Zika virus infection by a TR-FRET assay readout. A decrease in the Time-resolved fluorescence energy transfer (TR-FRET) signal in this assay by small molecule treatment indicates an inhibitory effect of the small molecule on the expression of Zika virus NS1 correlating with Zika virus replication.
# HEK 293 cells were cultured in EMEM (ATCC, Cat. # 30-2003) medium with 10% fetal bovine serum (GE healthcare Life Sciences, Cat. # SH30071.03), and 1% Pen/Strep (Gibco, Cat. # 15140-122). Cells were seeded in the assay plate and incubated at 37 C with 5% CO2 for 20 hours. Compounds were added to cells and incubated for one hour before addition of ZIKV MR766 strain solution to cells (MOI = 0.5). After an incubation at 37 C for 24 hours, the reagent mixture of TR-FRET ZIKV NS1 assay using two anti-ZIKV NS1 antibodies was added to assay plates. The TR-FRET signals in assay plates were measured using an Envision plate reader (PerkinElmer). Data were normalized by using the cell-containing wells without ZIKV as a negative control (0% NS-1) and wells containing ZIKV infected cells as a positive control (100% NS-1 level).
row,Structure (SMILES),Potency
1,O=C1OC2(c3ccccc31)c1cc(Br)c(O)c(Br)c1Oc1c2cc(Br)c(O)c1Br,inactive
2,O=C(Nc1ccccc1)OCC(CN1CCCCC1)OC(=O)Nc1ccccc1 (stereo not given),inactive
3,CC1=C(C(=O)O)N2C(=O)[C@@H](NC(=O)[C@H](N)c3ccccc3)[C@H]2SC1,inactive
4,NC(=O)n1c(O)c(C(=O)c2cccs2)c2cc(Cl)ccc21,inactive
5,CCCCC(CC)COC(=O)/C=C/c1ccc(OC)cc1 (stereo not given),inactive
6,O=C(O)CCc1nc2ccccc2[nH]1,inactive
7,O=[N+]([O-])c1cccc(S(=O)(=O)NCCNS(=O)(=O)c2cccc([N+](=O)[O-])c2)c1,inactive
8,CC(C)(C)NCC(O)COc1cccc2c1C[C@H](O)[C@H](O)C2 (stereo not given in full),inactive
9,COc1cc(NS(=O)(=O)c2ccc(N)cc2)ncn1,inactive
10,CN1CCC[C@@H]1CCO[C@](C)(c1ccccc1)c1ccc(Cl)cc1,inactive
11,OC1C(O)C(O)C(O)C(O)C1O (stereo not given),inactive
12,NC(=O)c1ccccc1O,inactive
13,CC(=O)O[C@]1(C(C)=O)CC[C@H]2[C@@H]3C=C(Cl)C4=CC(=O)CC[C@]4(C)[C@H]3CC[C@@]21C,inactive
14,C/C=C/c1ccc(O)c(OC)c1,inactive
15,CCCCCCCCCCCCOCCOCCOCCOCCOCCOCCOCCOCCOCCO,inactive
16,CCCCCCCCCCCCSCCOCCO,inactive
17,CN(Cc1ccc(C(C)(C)C)cc1)Cc1cccc2ccccc12,inactive
18,O=C1C(O)=C(O)C(=O)C(O)=C1O,inactive
19,CCCCNC(=O)NS(=O)(=O)c1ccc(N)cc1,inactive
20,CCC1Nc2cc(Cl)c(S(N)(=O)=O)cc2S(=O)(=O)N1 (stereo not given),inactive

row,Structure (SMILES),Potency
1,CCC(CC)(CC(=O)Nc1cccc(/C=C/c2nc(C3CCC3)cs2)c1)C(=O)O,inactive
2,CCN(CC)CCOC(=O)C(Cc1cccc2ccccc12)CC1CCCO1 (stereo not given),inactive
3,FC(F)(F)C(F)(F)C(F)(F)C(F)(F)C(F)(F)C(F)(F)C(F)(F)C(F)(F)Br,inactive
4,Cc1nc(-c2ccc(Cl)cc2)oc1COC(C)(C)C(=O)O,inactive
5,CCc1cc(Cl)c(OC)c(C(=O)NC[C@@H]2CCCN2CC)c1O,inactive
6,CCOc1ccccc1C(N)=O,inactive
7,CN1CCc2cccc3c2[C@H]1Cc1ccc(O)c(O)c1-3,inactive
8,CO[C@H]1C=CO[C@@]2(C)Oc3c(C)c(O)c4c(O)c(c(/C=N/N5CCN(C)CC5)c(O)c4c3C2=O)NC(=O)/C(C)=C\C=C[C@H](C)[C@H](O)[C@@H](C)[C@@H](O)[C@@H](C)[C@H](OC(C)=O)[C@@H]1C,inactive
9,O=C1OC(CN2CCOCC2)CN1/N=C/c1ccc([N+](=O)[O-])o1 (stereo not given),inactive
10,CCOc1ccc(NC(C)=O)cc1,inactive
11,COc1cc(C(=O)N2CCCCCCC2)cc(OC)c1OC,inactive
12,COc1ccc(C(Cl)=C(c2ccc(OC)cc2)c2ccc(OC)cc2)cc1,inactive
13,Cc1cn([C@H]2C[C@H](F)[C@@H](CO)O2)c(=O)[nH]c1=O,inactive
14,C[N+]1(C)CCC(=C(c2ccccc2)c2ccccc2)CC1,inactive
15,COc1ccc(S(=O)(=O)N2c3ccc(Cl)cc3[C@@](O)(c3ccccc3Cl)[C@H]2C(=O)N2CCC[C@@H]2C(N)=O)cc1OC,inactive
16,CC(=O)OCC(=O)[C@H]1CC[C@H]2[C@@H]3CCC4=CC(=O)CC[C@]4(C)[C@H]3CC[C@]12C,inactive
17,Cc1cc2c(OCC(CNC(C)(C)C)OC(=O)c3ccccc3)cccc2[nH]1 (stereo not given),inactive
18,NCc1ccccc1Sc1ccccc1CO,inactive
19,CC(=O)Oc1ccc(C)cc1,inactive
20,Cn1c(=O)c2[nH]c(Br)nc2n(C)c1=O,inactive
